What all share (experiment): NCI-60 one-dose screen, 48 h (100 = growth as untreated, 0 = no growth, -100 = all killed)
What all share (settings): 10 µM unless noted

For assay [1], the system named is SR leukemia.
The subject of assay [2] is RPMI-8226 leukemia.
The test system of assay [3] is OVCAR-8 ovarian.
Assay [4] deals with OVCAR-5 ovarian.
Assay [5] relates to OVCAR-4 ovarian.
In assay [6] the test system is SK-OV-3 ovarian.
In assay [7] the test system is IGROV1 ovarian.
Assay [8] relates to OVCAR-3 ovarian.
The subject of assay [9] is HS 578T breast.
Assay [10] has as its system NCI/ADR-RES ovarian.

SMILES strings stand for the structures. The panel holds about 83,000 compounds, 20% with a hit somewhere; the sample as a whole holds those more often.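 Method: cells in 96-well plates; compound added at one concentration; 48 h incubation; percent growth measured; values under 10 scored active.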 Values without a mark were called inactive. The source made the active and inactive calls.

Consider `COc1ccc(/C=N/NC(=O)c2cnn3c2NC(c2ccccc2)C3)cc1OC` (configuration not stated), for which the growth in [1] was 32.3%; in assay [2], 83.2%; in assay [3], 75.3%; in [4], 92.1%; in assay [5], 107%; in assay [6], 78.9%. In addition, the growth is 59.6% in assay [7], 18% in assay [8] and 68% in assay [9].
Consider `NS(=O)(=O)c1ccc(CCN2C(=O)c3cc(Cl)c(Cl)cc3C2=O)cc1`, for which the growth in [1] is 96%; in assay [2], 104%; in assay [3] it was 106%; in assay [4] it was 108%; in assay [5], 104%; in [6], 113%. Moreover, the growth was 107% in assay [7], 109% in assay [8] and 108% in assay [9].
For the molecule `CN1CCN(C(=O)[C@]23CCC(C)(C)C[C@H]2C2=CC[C@@H]4[C@@]5(C)C/C(=C/c6ccncc6)C(=O)C(C)(C)[C@@H]5CC[C@@]4(C)[C@]2(C)CC3)CC1`, the growth is 7.07% (active) in assay [1]; 7.22% (active) in [2]; 55.3% in [3]; 86.9% in assay [4]; 57.4% in assay [5]; 77.6% in [6]. In addition, the figures for the growth in assay [7], in [8] and in assay [9] were 74.4%, 47.2% and 50.4%, respectively.
Take `CCOC(=O)c1cc(C(=O)c2ccc(OC)c(OC)c2)n2ccc(/C=C/c3cc[n+](CC(=O)c4ccc(OC)c(OC)c4)cc3)cc12`: the growth is 92.2% in [1]; 81.4% in assay [2]; 95.5% in [3]; 99.9% in assay [4]; 90.9% in assay [5]; 102% in [6]. Further, the growth is 88.6% in assay [7], 102% in assay [8], 102% in assay [9] and 98.6% in assay [10].
As for `CC1=CCC(OC(=O)C(C)(O)CCC(O)(C(=O)OC2(C)C=CC(O)(C(C)C)CC2)C(C)C)(C(C)C)CC1` (configuration not stated), the growth is 103% in [1]; 107% in assay [2]; 105% in [3]; 108% in assay [4]; 109% in assay [5]; 105% in assay [6]. Further, the growth is 101% in assay [7], 108% in assay [8], 105% in [9] and 108% in assay [10].
Turning to `O=C(Nc1ccc(F)cc1)Nc1ccc(NC(=O)c2cc(Cl)nc3ccccc23)cc1`, the growth was 74.1% in assay [1]; 26.5% in assay [2]; 42.9% in assay [3]; 92.9% in assay [4]; 51.2% in assay [5]; 59.8% in assay [6]. For the same molecule, the results for the growth in assay [7], in assay [8] and in assay [9] were 52.6%, 12.2% and 9.05% (active), respectively.
Turning to `N/C(=N\C(N)=N\c1nc2ccccc2s1)c1cnccn1`, the growth is 0% (active) in assay [1]; 13.3% in [2]; 28.1% in assay [3]; 60.1% in [4]; 14.9% in [5]; 12.9% in [6]. Also, the growth in assay [7] was -1.19% (active); in [8], 3.95% (active); in assay [9] it was 49%; in assay [10], 61.7%.
Consider `Cc1cc2cc3ccc(N(C)C)cc3nc2cc1N`, for which the growth in assay [1] was -2.93% (active); in assay [2] it was -19.1% (active); in assay [3] it was -2.19% (active); in assay [4] it was 3.07% (active); in assay [5], -11.9% (active); in assay [6] it was -8.06% (active). The growth in assay [7] is -1.84% (active); in [8] it was -24.7% (active); in [9] it was -32.5% (active); in assay [10], 42.4%.
In the case of `CN(C)CCC(=O)c1ccc([N+](=O)[O-])cc1`, the growth is 97.8% in [1]; 89% in assay [2]; 110% in assay [3]; 102% in assay [4]; 100% in assay [5]; 99.5% in assay [6]. For the same molecule, the growth in [7] is 109%; in assay [8] it was 110%; in assay [9], 107%.
For `CCCCCC(=O)Oc1ccc(/C(=C(\C)c2ccccc2)c2ccc(OCCN3CCCCC3)cc2)cc1`, the growth is 30.5% in assay [1]; 64.8% in [2]; 89.2% in assay [3]; 88.3% in assay [4]; 82.9% in [5]; 80.7% in [6]. Further, the growth is 90.4% in assay [7], 90.5% in assay [8], 75.6% in assay [9] and 76.3% in [10].
As to `CC(Oc1ccc(C(=O)O)cc1C(F)(F)F)c1ccc(Oc2ccccc2)cn1` (configuration not stated), the growth in [1] is 71.7%; in assay [2], 99.9%; in [3], 96.6%; in assay [4], 102%; in [5], 106%; in assay [6], 124%. Further, the results for the growth in assay [7], in assay [8] and in assay [9] were 98.4%, 104% and 99.6%, respectively.
With `c1ccc2c(-c3nccs3)c[nH]c2c1`, the growth in assay [1] was 86%; in assay [2], 104%; in [3], 106%; in assay [4], 97.3%; in assay [5] it was 110%; in assay [6] it was 99.7%. For the same molecule, the growth in [7] was 101%; in assay [8] it was 103%; in assay [9], 98.3%.
`O=S(=O)(NCCNc1nccc(-c2c(-c3cccc(F)c3)nc3sccn23)n1)c1ccccc1`: the growth in assay [1] was 29.3%; in [2], 43.5%; in [3], 33.9%; in assay [4], 79.6%; in assay [5] it was 40%; in assay [6], 57.2%. The growth in assay [7] was 4.9% (active); in assay [8] it was 58.9%; in assay [9] it was 55.5%; in assay [10] it was 46.3%.
Take `COc1ccc(NC(N)=NCCCOc2ccc(F)cc2)cc1`: the growth is 93.6% in assay [1]; 86% in assay [2]; 94.1% in assay [3]; 92.1% in assay [4]; 70.1% in [5]; 79.1% in assay [6]. Moreover, the growth is 67.7% in assay [7], 99.9% in assay [8] and 113% in [9].

These data come from PubChem BioAssay (NCI).
